Drawing on PubChem BioAssay (NCATS), this text covers Potency for 14 compounds.

The target in assay [1] is Aldehyde dehydrogenase, mitochondrial (Homo sapiens) (UniProt P05091). The assay is described as follows: qHTS for Inhibitors of the Aldehyde Dehydrogenase Family (ALDH2) Primary screen (AID 2061308). Further: nearly all actives have a fitted effect of over 55% in size. In general terms: In qHTS, concentration-response curves come from the screen itself.
Assay [2] has as its target Retinaldehyde dehydrogenase 3 (Homo sapiens) (UniProt P47895). The assay is described as follows: qHTS for Inhibitors of the Aldehyde Dehydrogenase Family (ALDH1A3) Primary screen (AID 2061315).

Results filed as inconclusive are left out. Where a call stands in place of a potency, no number is given. The source made the active and inactive calls. The call rests on the fitted dose curve; in most records, active means well fitted curve in the direction sought with a large enough effect; inconclusive means small, poorly fitted or top-dose-only effect, or another doubt; inactive means no such curve, though single readings can be large; an effect the other way counts as inactive or inconclusive.

In the case of `N/C(=N\c1nnc(-c2ccncc2)s1)Nc1ccc(F)c(C(F)(F)F)c1`, the Potency result in assay [1] and in assay [2] was “inactive” each time.
For `O=C1CCc2cc(S(=O)(=O)Nc3cccc(B(O)O)c3)ccc2N1`, the Potency entry in assay [1] and in assay [2] was “inactive” each time.
Regarding `Cc1nnc(-c2ccccc2[N+](=O)[O-])n1CCCn1ccnc1`, the Potency result in assay [1] and in assay [2] was “inactive” in each case.
As to `COc1ccc(C2c3c(n(CCc4ccccc4)cnc3=N)Oc3ccc4ccccc4c32)cc1OC` (stereo not drawn), the Potency entry in assay [1] and in assay [2] was “inactive” each time.
For `CCCn1c(C)nc2c(NCCCN(CC)CC)nc(C)nc21`, the Potency result in assay [1] and in assay [2] was “inactive” in each case.
As for `CC(=O)Nc1sc2cnccc2c1-c1nc2ccccc2s1`, the Potency entry in assay [1] and in assay [2] was “inactive” throughout.
`c1nc(N2CCCCC2)c2cc(-c3ccc4c(c3)OCO4)ccc2n1`: the Potency entry in assay [1] and in assay [2] was “inactive” throughout.
Take `C[C@H]1CC[C@@]2(OC1)O[C@H]1CC3C4CC[C@H]5C[C@@H](O)CC[C@]5(C)C4=CC(=O)[C@]3(C)[C@H]1[C@@H]2C` (stereo partly drawn): the Potency entry in assay [1] and in assay [2] was “inactive” throughout.
For `Cc1cc(C)nc(NC(=S)N2CCN(c3cc(Cl)c(Cl)c(Cl)c3)CC2)c1`, the Potency entry in assay [1] and in assay [2] was “inactive” throughout.
As to `Cc1cc(C)nc(NC(=S)N2CCN(c3cccc(S(C)(=O)=O)c3)CC2)c1`, the Potency entry in assay [1] and in assay [2] was “inactive” in each case.
In the case of `O=C(Cc1nnc(-c2cc3ccccc3[nH]2)s1)Nc1cc(C(F)(F)F)ccc1Cl`, the Potency entry in assay [1] and in assay [2] was “inactive” each time.
In the case of `CCOC(=O)c1nn(-c2ccccc2)c(=O)c2c(N)sc(C)c12`, the Potency entry in assay [1] and in assay [2] was “inactive” in each case.
For the compound `Cc1ccc(-c2csc(NC(=O)c3ccccc3NS(=O)(=O)c3ccc(C)cc3)n2)cc1`, the Potency entry in assay [1] and in assay [2] was “inactive” each time.
`O=C(Nc1ccc(S(=O)(=O)Nc2ncc(-c3ccccc3)s2)cc1)c1ccc2ccccc2c1`: the Potency entry in assay [1] and in assay [2] was “inactive” in each case.
